The nature of test [1]: NCI Yeast Anticancer Drug Screen. Data for the rad50 strain (AID 155).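 Note: 0% = growth of vehicle-only cultures of the same strain.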 The settings on record: S. cerevisiae rad50 strain growth inhibition; at 50.0 µM; active compounds read high. In a few lines:
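Compounds were tested on a yeast strain with an engineered DNA damage repair alteration; the reported value is growth inhibition normalised to vehicle treatment.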

The nature of test [2]: NCI Yeast Anticancer Drug Screen. Data for the mec2-1 strain (AID 157). Particulars: S. cerevisiae mec2-1 strain, at 50.0 µM, active compounds read high. An outline of the steps:
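Test agents were screened against the mec2-1 yeast strain, with defined DNA repair or cell cycle alteration. Growth was scored as inhibition against vehicle-only controls.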

The nature of test [3]: NCI Yeast Anticancer Drug Screen. Data for the sgs1 mgt1 strain (AID 161).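 Note: 0% = growth of cultures given vehicle only.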 Particulars: S. cerevisiae sgs1 mgt1 strain, at 50.0 µM, active compounds read high. An outline of the steps:
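Genetically altered yeast, compound exposure, growth inhibition relative to vehicle.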

Test [4] is described as follows: NCI Yeast Anticancer Drug Screen. Data for the cln2 rad14 strain (AID 165).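 Note: 0% = growth equal to vehicle treated cultures.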 Particulars: S. cerevisiae cln2 rad14 strain, at 50.0 µM, active compounds read high. An outline of the steps:
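Growth of compound-exposed yeast (cln2 rad14 genotype) measured and expressed as inhibition relative to vehicle.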

Test [5] can be described thus: NCI Yeast Anticancer Drug Screen. Data for the bub3 strain (AID 167). The settings on record: S. cerevisiae bub3 mutant strain, at 50.0 µM, active compounds read high. An outline of the steps:
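Growth of a checkpoint-deficient yeast mutant is measured after compound exposure. Values represent inhibition relative to vehicle.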

A short description of test [6]: NCI Yeast Anticancer Drug Screen. Data for the mlh1 rad18 strain (AID 175). Particulars: S. cerevisiae mlh1 rad18 strain growth inhibition; at 50.0 µM; active compounds read high. An outline of the steps:
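In this whole-cell yeast screen, a strain with altered DNA damage repair is challenged with compound, and its growth is measured against matched vehicle-treated controls.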

About 79,000 compounds went through this panel and 15% of them were active in at least one assay; those are over-represented in the sample as a whole. Values without a mark were called inactive. Activity calls are given as the source filed them. Cut-off read from the data, not from the text of the source: active = growth inhibition above about 70%; inactive = the rest.

`O=[N+]([O-])c1cccc(C2=NOC3CCCC23)c1` (stereo unspecified): the growth inhibition was 17.6% in test [1]; -7.6% in test [2]; 15.2% in test [3]; 13.8% in test [4]; -8.3% in test [5]; 16.9% in test [6].

Consider `COc1ccccc1N1C(=O)C2c3[nH]c4ccccc4c3C3CCC(C(C)(C)C)CC3C2C1=O` (stereo unspecified), for which the growth inhibition in test [1] was 17.8%; in test [2], -11.3%; in test [3], -4.2%; in test [4] it was -12.2%; in test [5], -16.2%; in test [6], 5.5%.

Consider `O=C(O)CCN(CCC(=O)O)S(=O)(=O)c1ccccc1`, for which the growth inhibition in test [1] was -4.55%; in test [2] it was -43.4%; in test [3], -4.65%; in test [4], -103%; in test [5] it was -17.6%; in test [6], 22.9%.

Consider `Cc1ccc(CNC2=C(Cl)C(=O)c3ccccc3C2=O)cc1C`, for which the growth inhibition in test [1] was 96.9% (active); in test [2], 98.2% (active); in test [3], 97.2% (active); in test [4], 97.2% (active); in test [5], 98% (active); in test [6] it was 97.2% (active).

In the case of `CCCCCCCC/C=C/CCCCCCCCCCCC(=O)O`, the growth inhibition was -7.6% in test [1]; -39.2% in test [2]; -1.45% in test [3]; -46.5% in test [4]; -8.9% in test [5]; 2.35% in test [6].

`Cc1ccc(NC(=S)NC(=O)c2ccccc2)cc1`: the growth inhibition in test [1] was 10.9%; in test [2], 4.95%; in test [3], 8.7%; in test [4] it was -55.7%; in test [5], 3.3%; in test [6], 24.4%.

Turning to `FC(F)(F)c1ccc(Cl)c(N=C=S)c1`, the growth inhibition was -26.1% in test [1]; -9.15% in test [2]; 31.4% in test [3]; -108% in test [4]; -21.8% in test [5]; -4.7% in test [6].

Take `NC12CC3CC(C1)CC(C(=O)O)(C3)C2`: the growth inhibition is 1.65% in test [1]; 3.05% in test [2]; -2.75% in test [3]; 3.45% in test [4]; 6.7% in test [5]; -7.1% in test [6].

Regarding `COC1C(CO)OC(n2c3c(Cl)cccc3c3c4c(c5c6cccc(Cl)c6[nH]c5c32)C(=O)NC4=O)C(O)C1O` (stereo unspecified), the growth inhibition is 16.8% in test [1]; 8.45% in test [2]; -1.4% in test [3]; 20.4% in test [4]; 7.4% in test [5]; -21.1% in test [6].

For `CCOC(=O)CC1c2ccc(O)cc2OC(=O)C1c1ccc(N)cc1` (stereo unspecified), the growth inhibition in test [1] was -29.1%; in test [2] it was -17.5%; in test [3], -14.8%; in test [4], -4.6%; in test [5] it was -19.2%; in test [6], -13.6%.

Consider `CCCC(C)C(C)O` (stereo unspecified), for which the growth inhibition in test [1] was -21.4%; in test [2], -45.6%; in test [3], 0.15%; in test [4], -11.1%; in test [5], -24.1%; in test [6], -14.8%.

`C=CCON(C)c1ccc([N+](=O)[O-])cc1[N+](=O)[O-]`: the growth inhibition is 15.3% in test [1]; -0.9% in test [2]; 16.1% in test [3]; -43.9% in test [4]; -1.05% in test [5]; 13.8% in test [6].

`CCOc1c(C)cc(C(C)c2cc3c(cc2OC)OCO3)cc1C` (stereo unspecified): the growth inhibition was 19.2% in test [1]; 26% in test [2]; 23.5% in test [3]; 17.4% in test [4]; 51.4% in test [5]; 25.1% in test [6].

`COc1ccc(NC(=O)N2CC3CCN2CC3)cc1`: the growth inhibition was -7.95% in test [1]; -10.8% in test [2]; -12.2% in test [3]; -21.9% in test [4]; -12.7% in test [5]; -16.2% in test [6].

On to `CCOC(=O)Nc1cc(Cl)c2ncn(C(=O)OCC)c2n1`, for which the growth inhibition in test [1] was 40.3%; in test [2] it was 16.2%; in test [3], 10.9%; in test [4], 18.9%; in test [5] it was 3.05%; in test [6] it was 17.9%.

On to `c1ccc(-c2nc3ncncc3[nH]2)cc1`, for which the growth inhibition in test [1] is 7%; in test [2], -10.3%; in test [3], -7.65%; in test [4], -13.8%; in test [5], -3.45%; in test [6] it was -5.6%.

On to `O/N=C/c1ccccc1O`, for which the growth inhibition in test [1] is 14.9%; in test [2], -19.1%; in test [3] it was -0.3%; in test [4], 9.65%; in test [5], -7.85%; in test [6], 10.2%.

As for `CC1=CC(O)(c2ccccc2)C(N2CCOCC2)N1O` (stereo unspecified), the growth inhibition in test [1] is -2.85%; in test [2], -25.6%; in test [3], -3.5%; in test [4], 13.6%; in test [5] it was 23.4%; in test [6], -8.55%.

For the molecule `O=c1cc(-c2ccccc2)c2ccc(O)cc2o1`, the growth inhibition is -11.8% in test [1]; 1.45% in test [2]; 20.4% in test [3]; 3% in test [4]; 2% in test [5]; -1.2% in test [6].

Take `CC(=O)[O-].Cc1ccnc(NS(=O)(=O)c2ccc(N=Cc3ccccc3[O-])cc2)n1.Cc1ccnc(NS(=O)(=O)c2ccc(N=Cc3ccccc3[O-])cc2)n1.[Cu+2]`: the growth inhibition in test [1] is 9%; in test [2], 2%; in test [3], 2.6%; in test [4] it was 19.1%; in test [5] it was 11.1%; in test [6] it was 34.4%.

For the molecule `O=C1CCC2(C=Nc3ccccc32)C2Cc3ccccc3N12` (stereo unspecified), the growth inhibition is -27.3% in test [1]; -11.8% in test [2]; -6.8% in test [3]; 3.75% in test [4]; 8.05% in test [5]; -29.7% in test [6].

Source of the values: PubChem BioAssay (NCI).
